# According to PMC7862700, “An all-to-all approach to the identification of sequence-specific readers for epigenetic DNA modifications on cytosine”:
# Legend:
# Test in all cases: DAPPL (digital affinity profiling via proximity ligation, sequencing); 10 mM Tris-HCl pH 7.5, 50 mM NaCl, 1 mM DTT, 4% glycerol, room temperature, 30 min; GST-TFs on glutathione beads, 16-mer random dsDNA library, 0.1% formaldehyde crosslink after washing; high values mean tight binding
# FEV = molecular target: T1, FEV (Homo sapiens, UniProt Q99581 1-238); settings: protein: recombinant; tags: N-terminal GST; dsDNA, one strand shown
# T1 sequence: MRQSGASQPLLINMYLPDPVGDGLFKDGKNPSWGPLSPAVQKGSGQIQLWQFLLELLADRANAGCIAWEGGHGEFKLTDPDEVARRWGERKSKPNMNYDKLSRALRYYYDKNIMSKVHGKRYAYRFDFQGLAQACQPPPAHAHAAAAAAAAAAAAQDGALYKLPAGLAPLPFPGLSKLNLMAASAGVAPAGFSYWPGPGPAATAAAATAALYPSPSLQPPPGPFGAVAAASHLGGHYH
# Method in brief: (§1)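 Binding signal is each hexamer's read frequency for a factor divided by its frequency in the tag-only sample. The factors were GST-fused human transcription factors from yeast, captured on glutathione beads, DNA-barcoded and pooled with that sample. Pools were incubated with 200 nmole of a random double-stranded 16-mer DNA library in Tris/NaCl/DTT/glycerol buffer at room temperature for 30 min, then washed, crosslinked with 0.1% formaldehyde, proximity-ligated with BsaI/T4 ligase (1 h, 37 °C), PCR-amplified and sequenced on an Illumina NextSeq500.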
# ETV5 = ETV5 (Homo sapiens, UniProt P41161 1-510); settings: protein: recombinant; tags: N-terminal GST; dsDNA, one strand shown
# Sequence of ETV5 (P41161 whole entry): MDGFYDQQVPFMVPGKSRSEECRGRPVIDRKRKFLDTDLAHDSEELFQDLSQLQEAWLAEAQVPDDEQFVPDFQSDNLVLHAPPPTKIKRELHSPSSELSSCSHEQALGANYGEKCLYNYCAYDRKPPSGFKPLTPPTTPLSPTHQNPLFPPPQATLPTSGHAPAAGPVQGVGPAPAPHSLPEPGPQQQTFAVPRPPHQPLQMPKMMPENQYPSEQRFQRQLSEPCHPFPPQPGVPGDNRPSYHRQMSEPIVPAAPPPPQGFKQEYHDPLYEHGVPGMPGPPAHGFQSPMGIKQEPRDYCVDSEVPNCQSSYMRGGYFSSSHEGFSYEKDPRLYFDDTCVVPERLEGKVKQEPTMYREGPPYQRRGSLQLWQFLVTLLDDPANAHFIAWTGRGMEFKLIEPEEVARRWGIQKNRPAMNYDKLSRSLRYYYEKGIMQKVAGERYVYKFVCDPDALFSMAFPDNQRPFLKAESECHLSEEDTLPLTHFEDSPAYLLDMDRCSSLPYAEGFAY
# Method in brief: as §1
# HSF1 = HSF1 (Homo sapiens, UniProt Q00613 1-529); settings: protein: recombinant; tags: N-terminal GST; chain copies: 3; dsDNA, one strand shown
# Sequence of HSF1 (Q00613 whole entry): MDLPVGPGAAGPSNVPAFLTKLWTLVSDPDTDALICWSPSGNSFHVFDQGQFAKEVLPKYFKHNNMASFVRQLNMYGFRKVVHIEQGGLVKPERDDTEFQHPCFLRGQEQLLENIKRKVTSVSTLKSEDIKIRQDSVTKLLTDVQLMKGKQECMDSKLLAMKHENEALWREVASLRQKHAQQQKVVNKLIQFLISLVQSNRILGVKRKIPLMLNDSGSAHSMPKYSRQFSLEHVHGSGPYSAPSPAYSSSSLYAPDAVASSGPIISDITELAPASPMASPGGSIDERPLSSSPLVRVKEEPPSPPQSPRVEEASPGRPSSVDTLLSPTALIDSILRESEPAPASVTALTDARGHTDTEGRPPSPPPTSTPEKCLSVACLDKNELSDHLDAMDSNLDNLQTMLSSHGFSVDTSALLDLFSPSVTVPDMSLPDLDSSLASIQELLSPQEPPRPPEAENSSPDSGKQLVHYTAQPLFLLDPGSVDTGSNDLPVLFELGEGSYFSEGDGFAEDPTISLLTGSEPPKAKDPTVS
# Method in brief: as §1
# SPIC = molecular target: T2, SPIC (Homo sapiens, UniProt Q8N5J4 1-248); settings: protein: recombinant; tags: N-terminal GST; dsDNA, one strand shown
# T2 sequence: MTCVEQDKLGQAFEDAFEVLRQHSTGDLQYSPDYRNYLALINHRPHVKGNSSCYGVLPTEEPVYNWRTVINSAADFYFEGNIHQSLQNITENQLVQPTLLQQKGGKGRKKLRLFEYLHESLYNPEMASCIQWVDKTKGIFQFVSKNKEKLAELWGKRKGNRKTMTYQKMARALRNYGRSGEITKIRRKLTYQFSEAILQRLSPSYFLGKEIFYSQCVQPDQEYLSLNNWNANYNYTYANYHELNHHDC
# Method in brief: as §1
# ELF4 = ELF4 (Homo sapiens, UniProt Q99607 1-663); settings: protein: recombinant; tags: N-terminal GST; dsDNA, one strand shown
# Sequence of ELF4 (Q99607 whole entry): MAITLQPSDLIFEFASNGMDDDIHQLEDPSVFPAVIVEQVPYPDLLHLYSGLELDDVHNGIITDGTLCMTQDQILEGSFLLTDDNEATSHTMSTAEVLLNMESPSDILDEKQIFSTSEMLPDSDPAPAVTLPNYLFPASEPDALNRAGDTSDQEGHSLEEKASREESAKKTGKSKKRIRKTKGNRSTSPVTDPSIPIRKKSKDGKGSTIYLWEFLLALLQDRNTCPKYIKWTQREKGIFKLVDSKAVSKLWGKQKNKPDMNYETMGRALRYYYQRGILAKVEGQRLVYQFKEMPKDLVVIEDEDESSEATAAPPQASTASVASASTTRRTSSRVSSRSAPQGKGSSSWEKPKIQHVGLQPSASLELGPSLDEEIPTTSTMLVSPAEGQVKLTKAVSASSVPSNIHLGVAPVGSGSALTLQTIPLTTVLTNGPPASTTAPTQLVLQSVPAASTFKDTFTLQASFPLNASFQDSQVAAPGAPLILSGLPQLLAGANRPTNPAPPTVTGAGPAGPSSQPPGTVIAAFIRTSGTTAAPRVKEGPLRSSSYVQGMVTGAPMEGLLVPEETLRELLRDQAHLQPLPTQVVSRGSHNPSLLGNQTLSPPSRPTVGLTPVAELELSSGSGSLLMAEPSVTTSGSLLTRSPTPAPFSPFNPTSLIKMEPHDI
# Method in brief: as §1
# ELK4 = molecular target: T3, ELK4 (Homo sapiens, UniProt P28324-2 1-405); settings: protein: recombinant; tags: N-terminal GST; dsDNA, one strand shown
# T3 sequence: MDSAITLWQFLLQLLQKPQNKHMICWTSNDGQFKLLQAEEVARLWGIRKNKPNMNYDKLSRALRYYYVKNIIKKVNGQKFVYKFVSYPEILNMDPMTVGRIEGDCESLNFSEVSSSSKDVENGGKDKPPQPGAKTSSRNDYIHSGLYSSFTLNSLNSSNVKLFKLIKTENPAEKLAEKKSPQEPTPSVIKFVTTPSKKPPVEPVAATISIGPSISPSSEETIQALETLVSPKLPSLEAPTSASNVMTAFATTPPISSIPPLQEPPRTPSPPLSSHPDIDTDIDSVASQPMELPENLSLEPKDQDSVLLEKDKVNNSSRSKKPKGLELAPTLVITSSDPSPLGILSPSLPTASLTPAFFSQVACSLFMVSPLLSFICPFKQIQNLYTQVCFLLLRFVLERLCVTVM
# Method in brief: as §1
# ETV2 = molecular target: T4, ETV2 (Homo sapiens, UniProt O00321 1-342); settings: protein: recombinant; tags: N-terminal GST; dsDNA, one strand shown
# T4 sequence: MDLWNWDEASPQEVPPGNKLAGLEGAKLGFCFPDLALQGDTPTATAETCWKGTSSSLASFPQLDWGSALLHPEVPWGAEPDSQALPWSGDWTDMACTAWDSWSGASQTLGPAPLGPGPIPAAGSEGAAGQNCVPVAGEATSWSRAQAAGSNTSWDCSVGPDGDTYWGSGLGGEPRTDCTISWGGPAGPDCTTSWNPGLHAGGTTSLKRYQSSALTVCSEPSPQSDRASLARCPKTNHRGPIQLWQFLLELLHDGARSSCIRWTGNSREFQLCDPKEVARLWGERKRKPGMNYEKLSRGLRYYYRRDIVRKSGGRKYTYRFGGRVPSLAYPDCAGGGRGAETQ
# Method in brief: as §1
# ELF3 = molecular target: T5, ELF3 (Homo sapiens, UniProt P78545 1-371); settings: protein: recombinant; tags: N-terminal GST; dsDNA, one strand shown
# T5 sequence: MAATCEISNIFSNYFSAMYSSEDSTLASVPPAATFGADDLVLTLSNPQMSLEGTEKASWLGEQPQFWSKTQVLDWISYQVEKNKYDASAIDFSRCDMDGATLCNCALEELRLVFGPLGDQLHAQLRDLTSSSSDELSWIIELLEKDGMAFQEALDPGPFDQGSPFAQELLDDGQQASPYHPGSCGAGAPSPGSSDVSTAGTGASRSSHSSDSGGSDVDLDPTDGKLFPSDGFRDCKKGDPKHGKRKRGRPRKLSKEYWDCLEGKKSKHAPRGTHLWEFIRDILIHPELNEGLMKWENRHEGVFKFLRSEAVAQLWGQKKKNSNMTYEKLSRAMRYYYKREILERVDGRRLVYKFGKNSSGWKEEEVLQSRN
# Method in brief: as §1
# CRX = CRX (Homo sapiens, UniProt O43186 1-299); settings: protein: recombinant; tags: N-terminal GST; dsDNA, one strand shown
# Sequence of CRX (O43186 whole entry): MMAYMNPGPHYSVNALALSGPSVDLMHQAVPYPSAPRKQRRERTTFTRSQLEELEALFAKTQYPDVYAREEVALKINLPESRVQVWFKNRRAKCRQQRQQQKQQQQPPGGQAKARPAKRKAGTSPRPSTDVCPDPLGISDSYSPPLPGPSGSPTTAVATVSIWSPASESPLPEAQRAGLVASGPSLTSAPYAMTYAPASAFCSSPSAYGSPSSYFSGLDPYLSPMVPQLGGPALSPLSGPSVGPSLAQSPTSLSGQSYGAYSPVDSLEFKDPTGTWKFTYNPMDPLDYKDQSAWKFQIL
# Method in brief: as §1
# ETV1 = ETV1 (Homo sapiens, UniProt P50549 1-477); settings: protein: recombinant; tags: N-terminal GST; dsDNA, one strand shown
# Sequence of ETV1 (P50549 whole entry): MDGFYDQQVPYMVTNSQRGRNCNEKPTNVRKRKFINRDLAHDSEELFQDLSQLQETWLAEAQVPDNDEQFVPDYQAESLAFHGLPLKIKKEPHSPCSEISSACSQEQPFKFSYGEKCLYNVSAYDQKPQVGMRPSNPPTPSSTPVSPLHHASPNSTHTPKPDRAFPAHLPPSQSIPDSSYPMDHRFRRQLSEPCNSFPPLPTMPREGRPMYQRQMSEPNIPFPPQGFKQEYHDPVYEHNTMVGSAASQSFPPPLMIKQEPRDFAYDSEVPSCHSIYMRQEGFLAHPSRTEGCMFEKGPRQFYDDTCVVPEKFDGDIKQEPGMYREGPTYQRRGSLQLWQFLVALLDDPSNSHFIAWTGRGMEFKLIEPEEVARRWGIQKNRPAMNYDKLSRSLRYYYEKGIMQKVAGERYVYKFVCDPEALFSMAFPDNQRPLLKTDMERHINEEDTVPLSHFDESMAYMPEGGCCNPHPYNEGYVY
# Method in brief: as §1
# ERF = molecular target: T6, ERF (Homo sapiens, UniProt P50548 1-548); settings: protein: recombinant; tags: N-terminal GST; dsDNA, one strand shown
# T6 sequence: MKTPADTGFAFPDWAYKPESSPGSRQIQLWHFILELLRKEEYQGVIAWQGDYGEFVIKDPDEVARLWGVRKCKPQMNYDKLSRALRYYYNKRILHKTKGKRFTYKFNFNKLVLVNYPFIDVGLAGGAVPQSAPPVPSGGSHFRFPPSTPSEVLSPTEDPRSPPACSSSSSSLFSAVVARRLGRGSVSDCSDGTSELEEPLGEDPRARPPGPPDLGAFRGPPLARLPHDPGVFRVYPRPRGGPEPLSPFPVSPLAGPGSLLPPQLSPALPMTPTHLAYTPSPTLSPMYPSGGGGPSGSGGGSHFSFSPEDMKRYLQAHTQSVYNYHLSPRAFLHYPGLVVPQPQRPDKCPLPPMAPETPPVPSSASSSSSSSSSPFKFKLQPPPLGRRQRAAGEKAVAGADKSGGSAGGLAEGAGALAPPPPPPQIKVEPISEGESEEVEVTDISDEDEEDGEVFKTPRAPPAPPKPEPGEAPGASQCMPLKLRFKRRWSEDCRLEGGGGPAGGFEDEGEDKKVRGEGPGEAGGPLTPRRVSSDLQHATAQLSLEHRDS
# Method in brief: as §1
# ETV3L = molecular target: T7, ETV3L (Homo sapiens, UniProt Q6ZN32 1-361); settings: protein: recombinant; tags: N-terminal GST; dsDNA, one strand shown
# T7 sequence: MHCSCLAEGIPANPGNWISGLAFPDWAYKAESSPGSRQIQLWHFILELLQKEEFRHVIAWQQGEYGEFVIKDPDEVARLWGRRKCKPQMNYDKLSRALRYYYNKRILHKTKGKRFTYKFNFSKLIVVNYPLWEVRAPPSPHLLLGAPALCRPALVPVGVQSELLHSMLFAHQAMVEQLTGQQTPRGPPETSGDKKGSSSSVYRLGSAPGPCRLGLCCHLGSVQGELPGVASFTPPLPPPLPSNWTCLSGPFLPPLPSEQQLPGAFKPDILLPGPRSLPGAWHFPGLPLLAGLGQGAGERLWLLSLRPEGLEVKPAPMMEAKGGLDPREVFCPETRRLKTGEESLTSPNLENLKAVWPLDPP
# Method in brief: as §1
# ETS2 = molecular target: T8, ETS2 (Homo sapiens, UniProt P15036 1-469); settings: protein: recombinant; tags: N-terminal GST; dsDNA, one strand shown
# T8 sequence: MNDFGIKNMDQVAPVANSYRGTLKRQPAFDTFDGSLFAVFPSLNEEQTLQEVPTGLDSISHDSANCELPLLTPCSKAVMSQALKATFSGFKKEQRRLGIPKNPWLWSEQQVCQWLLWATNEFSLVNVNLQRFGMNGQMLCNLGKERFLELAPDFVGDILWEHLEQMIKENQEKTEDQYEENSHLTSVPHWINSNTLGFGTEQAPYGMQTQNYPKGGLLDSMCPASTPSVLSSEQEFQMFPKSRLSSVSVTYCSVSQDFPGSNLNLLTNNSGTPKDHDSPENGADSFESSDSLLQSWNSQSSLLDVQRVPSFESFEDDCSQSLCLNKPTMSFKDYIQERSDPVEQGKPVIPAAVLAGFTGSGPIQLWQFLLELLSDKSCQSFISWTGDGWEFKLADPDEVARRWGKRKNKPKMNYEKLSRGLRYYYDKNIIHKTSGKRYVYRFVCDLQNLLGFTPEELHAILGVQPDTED
# Method in brief: as §1
# SPDEF = molecular target: T9, SPDEF (Homo sapiens, UniProt O95238 1-335); settings: protein: recombinant; tags: N-terminal GST; dsDNA, one strand shown
# T9 sequence: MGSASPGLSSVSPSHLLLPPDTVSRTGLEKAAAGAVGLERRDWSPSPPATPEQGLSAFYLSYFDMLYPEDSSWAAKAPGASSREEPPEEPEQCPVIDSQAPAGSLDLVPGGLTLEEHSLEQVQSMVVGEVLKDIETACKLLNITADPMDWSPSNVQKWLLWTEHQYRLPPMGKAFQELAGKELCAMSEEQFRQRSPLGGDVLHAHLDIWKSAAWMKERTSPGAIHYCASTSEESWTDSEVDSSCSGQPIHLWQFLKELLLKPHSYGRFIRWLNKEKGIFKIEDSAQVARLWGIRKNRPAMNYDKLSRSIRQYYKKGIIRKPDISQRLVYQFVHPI
# Method in brief: as §1
# ETV7 = molecular target: T10, ETV7 (Homo sapiens, UniProt Q9Y603 1-341); settings: protein: recombinant; tags: N-terminal GST; dsDNA, one strand shown
# T10 sequence: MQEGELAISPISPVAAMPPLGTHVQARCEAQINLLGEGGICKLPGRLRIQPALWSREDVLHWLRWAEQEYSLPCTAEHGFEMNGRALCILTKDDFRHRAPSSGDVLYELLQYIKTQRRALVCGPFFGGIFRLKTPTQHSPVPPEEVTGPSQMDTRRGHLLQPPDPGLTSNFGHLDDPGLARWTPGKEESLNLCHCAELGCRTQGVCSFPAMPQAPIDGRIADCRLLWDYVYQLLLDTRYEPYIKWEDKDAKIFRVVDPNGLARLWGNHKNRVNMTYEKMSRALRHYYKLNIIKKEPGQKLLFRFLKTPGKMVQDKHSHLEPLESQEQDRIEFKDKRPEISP
# Method in brief: as §1
# ELF5 = molecular target: T11, ELF5 (Homo sapiens, UniProt Q9UKW6-2 1-255); settings: protein: recombinant; tags: N-terminal GST; dsDNA, one strand shown
# T11 sequence: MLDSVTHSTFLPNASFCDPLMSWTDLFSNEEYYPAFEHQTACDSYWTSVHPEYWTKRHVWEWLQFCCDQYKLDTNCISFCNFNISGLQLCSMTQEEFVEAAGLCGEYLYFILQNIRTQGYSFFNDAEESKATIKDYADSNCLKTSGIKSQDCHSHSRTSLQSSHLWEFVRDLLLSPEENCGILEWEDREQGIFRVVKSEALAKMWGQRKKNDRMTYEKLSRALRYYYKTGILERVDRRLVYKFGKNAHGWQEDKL
# Method in brief: as §1
# ETV3 = molecular target: T12, ETV3 (Homo sapiens, UniProt P41162-2 1-143); settings: protein: recombinant; tags: N-terminal GST; dsDNA, one strand shown
# T12 sequence: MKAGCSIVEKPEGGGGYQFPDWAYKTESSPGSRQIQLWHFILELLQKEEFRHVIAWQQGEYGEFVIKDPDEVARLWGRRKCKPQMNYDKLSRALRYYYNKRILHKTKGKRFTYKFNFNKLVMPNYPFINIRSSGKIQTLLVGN
# Method in brief: as §1
# ETV6 = ETV6 (Homo sapiens, UniProt P41212 1-452); settings: protein: recombinant; tags: N-terminal GST; dsDNA, one strand shown
# Sequence of ETV6 (P41212 whole entry): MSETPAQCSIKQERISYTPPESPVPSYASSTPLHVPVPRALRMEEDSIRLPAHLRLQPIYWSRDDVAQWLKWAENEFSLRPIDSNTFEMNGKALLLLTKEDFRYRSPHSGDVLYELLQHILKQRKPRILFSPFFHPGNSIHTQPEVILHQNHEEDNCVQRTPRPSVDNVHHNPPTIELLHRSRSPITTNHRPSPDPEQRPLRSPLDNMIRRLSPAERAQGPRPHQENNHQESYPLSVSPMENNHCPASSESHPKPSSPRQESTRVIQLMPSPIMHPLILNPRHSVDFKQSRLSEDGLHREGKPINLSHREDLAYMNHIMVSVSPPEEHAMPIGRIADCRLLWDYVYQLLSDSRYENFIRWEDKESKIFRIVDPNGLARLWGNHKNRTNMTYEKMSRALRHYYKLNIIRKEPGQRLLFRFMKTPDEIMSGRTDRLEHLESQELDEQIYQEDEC
# Method in brief: as §1
sequence,measurement,setting,value
TCGTCT,binding signal,FEV,"1.3 fold enrichment (6-mer frequency, TF over GST control)"
same,binding signal,ETV5,"1.33 fold enrichment (6-mer frequency, TF over GST control)"
same,binding signal,HSF1,"1.46 fold enrichment (6-mer frequency, TF over GST control)"
same,binding signal,SPIC,"1.27 fold enrichment (6-mer frequency, TF over GST control)"
same,binding signal,ELF4,"1.35 fold enrichment (6-mer frequency, TF over GST control)"
same,binding signal,ELK4,"1.32 fold enrichment (6-mer frequency, TF over GST control)"
same,binding signal,ETV2,"1.36 fold enrichment (6-mer frequency, TF over GST control)"
same,binding signal,ELF3,"1.52 fold enrichment (6-mer frequency, TF over GST control)"
same,binding signal,CRX,"1.37 fold enrichment (6-mer frequency, TF over GST control)"
same,binding signal,ETV1,"1.41 fold enrichment (6-mer frequency, TF over GST control)"
same,binding signal,ERF,"1.4 fold enrichment (6-mer frequency, TF over GST control)"
same,binding signal,ETV3L,"1.43 fold enrichment (6-mer frequency, TF over GST control)"
same,binding signal,ETS2,"1.46 fold enrichment (6-mer frequency, TF over GST control)"
same,binding signal,SPDEF,"1.37 fold enrichment (6-mer frequency, TF over GST control)"
same,binding signal,ETV7,"1.21 fold enrichment (6-mer frequency, TF over GST control)"
same,binding signal,ELF5,"1.32 fold enrichment (6-mer frequency, TF over GST control)"
same,binding signal,ETV3,"1.23 fold enrichment (6-mer frequency, TF over GST control)"
same,binding signal,ETV6,"1.34 fold enrichment (6-mer frequency, TF over GST control)"
